Screens: PubChem BioAssay, Sanford-Burnham Center for Chemical Genomics
Artemis endo inh: Artemis endonuclease inhibitors, primary screen, biochemical, fluorescence intensity, FAM/BHQ-1 hairpin substrate; actives 0.78% (n = 30,000); inhibition, % at 10 µM; recombinant Artemis, quenched FAM hairpin cleavage fluorescence; Protein artemis (Homo sapiens), Q96SD1;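 active means at 10 µM dose, at least 30% inhibition, measured as corrected fluorescence normalized to stimulator and neutral control wells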
Target sequence (Q96SD1 whole entry, looked up): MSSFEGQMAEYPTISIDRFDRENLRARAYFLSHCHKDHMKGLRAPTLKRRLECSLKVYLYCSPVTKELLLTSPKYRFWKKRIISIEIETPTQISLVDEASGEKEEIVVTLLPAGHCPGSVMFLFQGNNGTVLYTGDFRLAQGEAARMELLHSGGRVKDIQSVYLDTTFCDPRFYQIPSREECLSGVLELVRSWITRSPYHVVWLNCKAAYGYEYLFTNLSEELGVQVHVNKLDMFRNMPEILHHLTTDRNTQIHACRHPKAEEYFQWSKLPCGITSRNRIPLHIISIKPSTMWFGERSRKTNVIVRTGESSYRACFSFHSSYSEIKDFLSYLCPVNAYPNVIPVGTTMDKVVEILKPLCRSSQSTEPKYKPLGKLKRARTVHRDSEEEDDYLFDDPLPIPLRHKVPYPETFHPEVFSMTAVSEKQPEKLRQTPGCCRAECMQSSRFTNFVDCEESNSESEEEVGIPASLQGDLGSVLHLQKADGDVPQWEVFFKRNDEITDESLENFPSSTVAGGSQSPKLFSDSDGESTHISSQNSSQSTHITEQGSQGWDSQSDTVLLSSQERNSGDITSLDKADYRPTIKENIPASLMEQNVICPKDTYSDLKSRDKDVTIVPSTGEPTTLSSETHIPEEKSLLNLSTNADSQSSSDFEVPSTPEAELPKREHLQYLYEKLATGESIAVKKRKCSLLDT
An asterisk follows results filed as active. Only a selection was taken, and hits are over-represented in it overall.

`S=C1NNC2(NN1)C1CC3CC(C1)CC2C3` gave Artemis endo inh -0.4.
For Cc1onc(-c2ccccc2)c1C(N)=O the results were Artemis endo inh 3.1.
COc1ccc(C(=O)CSc2nnc(-c3ccccc3)o2)cc1 was read as Artemis endo inh -2.9.
CCN(CC)c1ccc(C(=O)n2cnc3ccccc32)cc1 was read as Artemis endo inh 30.0*.
Screening c1ccc(CSc2ncn(-c3ccccc3)n2)cc1 returned Artemis endo inh 3.1.
For CCC(c1nnnn1Cc1ccco1)N(CCc1ccccc1)Cc1cc2cc(C)ccc2[nH]c1=O (centres undefined) the results were Artemis endo inh 14.4.
For COC(=O)C(NC(=O)c1ccccc1)=C(C)C the results were Artemis endo inh -8.7.
`O=C1c2ccccc2C(=O)N1CSc1nnc2c3ccccc3n(CCc3ccccc3)c2n1` gave Artemis endo inh 6.6.
CCn1c(=O)c(C(=O)Nc2nc3ccccc3[nH]2)c(O)c2ccccc21 was read as Artemis endo inh 50.0*.
For N#Cc1sc2nc3c(c(-c4ccco4)c2c1N)CCCC3 the results were Artemis endo inh 12.8.
For Brc1ccc(-c2cn3nc4c(nc3n2)CCCC4)cc1 the results were Artemis endo inh 30.7*.
Fc1ccc(C2=Nn3c(nnc3-c3n[nH]c4c3CCC4)SC2)cc1 was read as Artemis endo inh 5.0.
Screening COCc1c(Br)c(C)nc(OCC(=O)O)c1C#N returned Artemis endo inh -8.7.
Screening c1ccc2c(N3CCCCCC3)nc(-c3ccncc3)nc2c1 returned Artemis endo inh 2.4.
`Cc1sc2c(=O)n3c(nc2c1C(=O)NCCCN1CCOCC1)CCCCC3` gave Artemis endo inh -8.3.
For COc1ccccc1NC(=O)C(=O)N/N=C(\C)CC(=O)Nc1ccc(OCc2ccccc2)cc1 the results were Artemis endo inh 32.9*.
Screening C(=N\n1cnnc1)/c1ccc(N2CCOCC2)s1 returned Artemis endo inh -12.1.
Screening COc1ccc(Cl)cc1NC(=O)C(C)Sc1nncn1C (centres undefined) returned Artemis endo inh -2.6.
For Cc1nn(-c2ccccc2)c(Oc2ccc(F)cc2)c1/C=N/n1cnnc1 the results were Artemis endo inh -2.1.
Screening Brc1ccc2nc3c(n2c1)CCCC3 returned Artemis endo inh 1.7.
`c1ccc(COc2ccc(OCCCN3CCCCC3)cc2)cc1` gave Artemis endo inh 3.2.
CCC(=O)NS(=O)(=O)c1cccnc1Nc1ccccc1Cl was read as Artemis endo inh -2.9.
CC(C)(C)c1cc(C(F)(F)F)nc(SCCCNC(=O)c2ccco2)n1 was read as Artemis endo inh -0.2.
`CCn1c(SCC(=O)c2ccc(O)c(O)c2)nnc1-c1ccccc1` gave Artemis endo inh 12.7.
For Cc1ccc(C(=O)COC(=O)CCC(=O)Nc2cccc(Cl)c2)cc1[N+](=O)[O-] the results were Artemis endo inh -13.4.
Screening CCOC(=O)CSc1nnc(-c2cccnc2)n1Cc1ccccc1 returned Artemis endo inh -0.2.
Screening O=C(CCc1nc2ccccc2[nH]1)Nc1ccc2c(c1)OCO2 returned Artemis endo inh 9.9.
CCN(CC)c1ccc(C=Nc2ccc(C#N)cc2)c(O)c1 was read as Artemis endo inh 1.9.
Screening COc1ccc(CCC(N)=O)cc1OC returned Artemis endo inh -3.4.
For Cc1ccc(C)c(-n2c(CNC(=O)c3ccco3)nnc2SCC(=O)N2CCc3ccccc32)c1 the results were Artemis endo inh 3.5.
For C/C(O)=C(\C#N)c1nc2ccccc2[nH]1 the results were Artemis endo inh -7.5.
`CCn1c(SCC(=O)c2ccc(F)cc2)nnc1-c1ccoc1C` gave Artemis endo inh 5.8.
CN(C)CCn1c(C(=O)O)cc2ccccc21 was read as Artemis endo inh -0.1.
Screening Cn1c(=O)c2c(nc(Oc3ccccc3)n2C)n(C)c1=O returned Artemis endo inh -3.3.
For Cn1cccc1CC(=O)N/N=C\c1cccs1 the results were Artemis endo inh -3.6.
For O=C(COC(=O)C1CC(=O)N(c2ccc3c(c2)OCCO3)C1)Nc1ccc2c(c1)CCC2 (centres undefined) the results were Artemis endo inh -6.9.
COc1ccc(C(=O)Oc2cc(/C=N/NS(=O)(=O)c3ccccc3)ccc2OC)cc1 was read as Artemis endo inh 5.0.
For O=c1[nH]cnc2c([N+](=O)[O-])cccc12 the results were Artemis endo inh 3.3.
For CC(C)C(c1nnnn1Cc1ccc(F)cc1)N1CCN(Cc2ccc3c(c2)OCO3)CC1 (centres undefined) the results were Artemis endo inh -0.9.
`COCCn1c(SC(C)C(=O)Nc2ncc(Cl)cc2Cl)nc2ccccc21` (centres undefined) gave Artemis endo inh 2.4.
`N#Cc1c(N2CCCC2)nc(N)c2c(N)nc(N3CCCC3)cc12` gave Artemis endo inh 67.1*.
Nc1ccc2nc(-c3ccccn3)[nH]c2c1 was read as Artemis endo inh 45.3*.
For Cc1ccc2nc(N/N=C\c3ccc([N+](=O)[O-])o3)nc(-c3ccccc3)c2c1 the results were Artemis endo inh 39.2*.
Screening N#Cc1c(NC(=O)CN2CCOCC2)oc(-c2ccccc2)c1-c1ccccc1 returned Artemis endo inh -4.0.
COc1cc2ccccc2cc1C(=O)Nc1cccnc1 was read as Artemis endo inh -1.3.
`Cc1cc(C)c(S(C)(=O)=O)c(S(=O)c2ccc(Cl)cc2)n1` (centres undefined) gave Artemis endo inh 2.2.
`N#Cc1c(C(F)(F)F)cc(C2CC2)nc1N1CCCC1` gave Artemis endo inh 2.5.
For COc1ccc(NC(=O)c2cccs2)cc1 the results were Artemis endo inh -5.4.
CCN(CC)c1ccc(-c2nn3c(-c4n[nH]c5c4CCC5)nnc3s2)cc1 was read as Artemis endo inh 57.8*.
O=C(Cc1ccccc1)NC(Nc1ccccc1)C(Cl)(Cl)Cl (centres undefined) was read as Artemis endo inh 31.1*.
For O=C(NC1C(=O)NNC1c1ccccc1)c1ccccc1 (centres undefined) the results were Artemis endo inh -0.8.
Screening COC(=O)CSC1=C(C#N)C(c2ccc(C)cc2)C2=C(CCCC2=O)N1 (centres undefined) returned Artemis endo inh 7.2.
For O=C(Cc1ccccc1)N[C@@H](Cc1ccccc1)c1nc2ccccc2[nH]1 the results were Artemis endo inh 1.8.
Screening O=C1CC(c2ccco2)Cc2nc(Nc3nc(-c4ccccc4)c4ccccc4n3)ncc21 (centres undefined) returned Artemis endo inh 34.2*.
For COC(=O)c1cc(NC(=O)C23CCC(C)(C(=O)O2)C3(C)C)cc(C(=O)OC)c1 (centres undefined) the results were Artemis endo inh -3.0.
For C=CCSC1=N/C(=C\c2ccc(C)o2)C(=O)S1 the results were Artemis endo inh 1.8.
CCNc1ccc(Br)cc(C(=O)/C=C/c2ccc3c(c2)OCO3)c1=O was read as Artemis endo inh 34.3*.
COc1ccccc1N/C(N)=N/c1nc(CSc2ccc(C)cc2)cc(=O)[nH]1 was read as Artemis endo inh 30.3*.
For N/C(Cc1cccs1)=N\OC(=O)COc1ccc(Br)cc1Cl the results were Artemis endo inh 0.7.
